Results from PubChem BioAssay (EPA / NIEHS).
Several values for one entry are separate records, joined by “and”; a condition that tells them apart may be missing. Identical values can stand only once. Activity calls are given as the source filed them. The calls were made as follows: active = hit-call score of the fitted dose curve at least 0.9, where 1 is the maximum; inactive = score below 0.9.

Read-out: Fatty Acid-Binding Protein 1 (FABP1), FABP1 (gene 2168)
Test: LTEA_HepaRG_FABP1: Life Technologies and Expression Analysis (LTEA) Assay for Fatty Acid-Binding Protein 1 (FABP1) using HepaRG (AID 2283494)
Conditions: mRNA level, 48 h; actives raise or lower the signal
Description: LTEA_HepaRG is a cell based, multiplexed-readout assay that uses HepaRG, a human liver cell line, with measurements taken at 48 hours after chemical dosing on a 96-well plate.LTEA_HepaRG_FABP1 is one of 102 assay component(s) measured in the LTEA HepaRG cell culture assay. It is a marker of Steatosis.Data from the assay component LTEA_HepaRG_FABP1 was analyzed into 1 endpoint. This assay endpoint, LTEA_HepaRG_FABP1, was analyzed with bidirectional fitting relative to DMSO as the negative control and baseline of activity. Using a type of inducible reporter, measures of mRNA induction for gain or loss-of-signal activity can be used to understand regulation of transcription factor activity. To generalize the intended target to other relatable targets, this assay endpoint is annotated to the transporter intended target family, where the subfamily is fatty acid carrier protein.
A total of 1060 chemcials from the ToxCast library were tested in eight-point concentration-response experiments. Cell culture and cytotoxicity assays were conducted at Thermo Fisher Scientific's Custom Services facility (Madison, WI). A single lot of human HepaRG cells (Thermo Fisher Scientific, Frederick, MD) was used for the cell culture experiments. 96-well format collagen type I coated plates of human HepaRG cells were prepared using established methods. Briefly, cryopreserved HepaRG cells were thawed, plated at a density of approximately 100,000 cells/well in HepaRG Thaw, Plate, and General Purpose media (HPRG770, Thermo Fisher Scientific), and incubated for 48 hours. 0.5% DMSO was selected as vehicle control to balance the requisite need of DMSO in HepaRG cultures to maintain differentiation (for example, baseline metabolism, proportions of hepatocytes vs. cholangiocytes), while enabling further hepatic receptor pathway activation (for example, PXR and CAR) in response to chemical exposure. 48 hours after plating, the culture medium was replaced with HepaRG Serum-Free Incudtion Media. Cells were exposed to each test chemical in duplicate and maintained in CO2 incubators for another 48 hours. Chemical plates were thawed to room temperature and 200x concentrations of treatment groups were prepared. 8-point conentration-reponse curves were made with the highest exposure at 100 uM, followed by half-log dilutions, all in 0.5% DMSO. Each test plate contained variouse controls, induction positive controls (1mM phenobarbital), cytotoxicity positive controls ([…] aflatoxin B1), vehicle controls (0.5% DMSO), and total lysis controls (0.5% DMSO). Cell morphology images were taken using an Essen IncuCyte FLR automated microscope, with six 96-well plates imaged in about 24 minutes. Images were captured and exported and JPEG files. Spent culture media was transfered to black-well plates for the LDH assay, and remaining media was sorted at -80 C for later use. Cells were treated with RLT buffer and frozen until shipped for gene expression analysis. Total RNA was isolated from the cell suspension in 75 uL of Buffer RLT (Qiagen, Germantown, MD 20874) by Quintiles/Expression Analysis (Durham, NC) using a custom isolation procedure. Total RNA from each plate well was transferred to a preamplification plate. Fluidigm's 96.96 Dynamic ArrayTM (Fluidigm, Amsterdam, the Netherlands) technology was used for gene expression analyses by quantitative reverse transcription polymerase chain reaction (qRT-PCR, performed by Quintiles/Expression Analysis, Durham, NC)89. Standard TaqManTM Assays (Applied Biosystems/ThermoFisher Scientific, Foster City, CA) were used to assess the expression of 93 genes selected based on their selectivity and sensitivity to important hepatic receptors known to be modulated by environmental chemicals; importance in human hepatocyte functionality; and hepatotoxicity. […]

Row | Compound | AC50 | outcome
1 | O=C(O)C(F)(F)C(F)(F)C(F)(F)C(F)(F)C(F)(F)C(F)(F)F | 22.5 µM (active) | –
2 | CCC(=O)C(CC(C)N(C)C)(c1ccccc1)c1ccccc1 (stereo unspecified) | – | inactive
3 | O=C1C2(Cl)C3(Cl)C4(Cl)C(Cl)(Cl)C5(Cl)C3(Cl)C1(Cl)C5(Cl)C24Cl (stereo unspecified) | 93.5 µM (active) | –
4 | O=[N+]([O-])c1ccc(O)c([N+](=O)[O-])c1 | 18.7 µM (active) | –
5 | O=C(O)C(Cl)(Cl)Cl | – | inactive
6 | CCCCCCCCc1ccc(O)cc1 | 71.8 µM (active) | –
7 | CCN1CCC2(CC1)COc1cc3c(cc12)N(C(=O)c1ccc(-c2ccc(-c4nnc(C)o4)cc2C)cc1)CC3 | 21.9 µM (active) | –
8 | O=c1[nH]c(=O)[nH]c(=O)[nH]1 | – | inactive
9 | Cc1ccccc1N | – | inactive
10 | C[C@@H]1C[C@@H]([C@H](O)CC2CC(=O)NC(=O)C2)C(=O)[C@@H](C)C1 | 13.2 µM (active) | –
11 | Cn1sc(Cl)cc1=O | – | inactive
12 | O=C(Nc1ccc2[nH]ccc2c1)c1cc2cc(F)ccc2n1Cc1cccc(F)c1 | 23.9 µM (active) | –
13 | CCC(C)(C)c1ccc(O)c(C(C)(C)CC)c1 | – | inactive
14 | CC(C)(OO)c1ccccc1 | – | inactive
15 | CC(C)(c1ccccc1)c1ccc(O)c(C(C)(C)c2ccccc2)c1 | 48.7 µM (active) | –
16 | C=CC(=O)OCCCCCC(C)C | – | inactive

Row | Compound | AC50 | outcome
17 | NC(=O)O | – | inactive
18 | CN(C)N=O | – | inactive
19 | CC(C)(C)CC(C)(C)c1ccc(O)cc1 | – | inactive
20 | O=C(O)C(F)(F)C(F)(F)C(F)(F)C(F)(F)C(F)(F)C(F)(F)C(F)(F)C(F)(F)C(F)(F)C(F)(F)F | – | inactive
21 | ClC1(Cl)C2(Cl)C3(Cl)C4(Cl)C(Cl)(Cl)C5(Cl)C3(Cl)C1(Cl)C5(Cl)C24Cl (stereo unspecified) | 3.49 µM (active) | –
22 | CC(C)(C)c1cc(O)ccc1O | – | inactive
23 | CC(=O)[O][Hg][c]1ccccc1 | 13 µM (active) | –
24 | COc1cc(-c2ccc(N)c(OC)c2)ccc1N | 46.3 µM (active) and 32.8 µM (active) | –
25 | ClCC(Cl)CCl | – | inactive
26 | CC12CC1(C)C(=O)N(c1cc(Cl)cc(Cl)c1)C2=O (stereo unspecified) | 9.46 µM (active) | –
27 | C=C(C)C(=O)[O][Sn]([CH2]CCC)([CH2]CCC)[CH2]CCC | – | inactive
28 | C[C@]12CCC(=O)C[C@@H]1CC[C@@H]1[C@@H]2CC[C@]2(C)[C@@H](O)CC[C@@H]12 | – | inactive
29 | Oc1cccc2cccnc12 | – | inactive
30 | CCOP(=S)(OCC)SCSP(=S)(OCC)OCC | 12.1 µM (active) | –
31 | CCOP(=S)(OCC)Oc1nc(Cl)c(Cl)cc1Cl | 50 µM (active) | –
